Test results published in PubChem BioAssay AID1851 (National Center for Advancing Translational Sciences (NCATS), 2009).
Hit rate of the full screen: of about 16,000 compounds, about 4,000 (25%) were called active. Inconclusive results (about 26%) are left out. Only a sample is shown. Values without a mark were called inactive. Calls follow the shape of the dose curve; as a rule, active = well fitted curve in the direction sought with a large enough effect; inconclusive = small, poorly fitted or top-dose-only effect, or effect the other way; inactive = no such curve, though single readings can be large or run the other way.

Target: Cytochrome P450 2C9 (Homo sapiens) (UniProt P11712)
Test: Cytochrome panel assay with activity outcomes
Details: recombinant CYP, pro-luciferin dealkylation, luminescence, p450-cyp2c9; series mostly up to 57.1 µM; activity, negative = inhibition: at the top concentration
% is scaled to controls: 0 for no effect and ±100 for the full control effect.

Sequence of Cytochrome P450 2C9 (Homo sapiens) (P11712 whole entry, looked up): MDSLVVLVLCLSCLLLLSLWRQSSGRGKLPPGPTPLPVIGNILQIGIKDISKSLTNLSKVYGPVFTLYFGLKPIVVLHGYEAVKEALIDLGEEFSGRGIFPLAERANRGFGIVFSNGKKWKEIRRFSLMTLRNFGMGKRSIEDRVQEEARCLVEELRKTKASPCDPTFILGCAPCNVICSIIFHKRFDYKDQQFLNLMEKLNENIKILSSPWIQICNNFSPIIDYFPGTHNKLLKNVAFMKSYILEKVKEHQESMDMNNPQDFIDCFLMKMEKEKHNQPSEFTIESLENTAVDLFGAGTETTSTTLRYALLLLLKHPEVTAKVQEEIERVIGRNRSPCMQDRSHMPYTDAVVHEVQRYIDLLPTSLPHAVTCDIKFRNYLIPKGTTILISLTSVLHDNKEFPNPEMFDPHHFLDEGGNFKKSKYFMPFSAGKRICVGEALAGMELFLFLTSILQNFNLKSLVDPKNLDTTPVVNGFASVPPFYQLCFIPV

Structure (SMILES) | activity, negative = inhibition | AC50
COCCN(C(=O)c1ccco1)c1nnc(-c2ccc(OC)cc2)s1 | – | 28.2 µM (active)
CCOC(=O)c1ccc(OC(=O)CCCCCN=C(N)N)cc1 | 6.9% | –
O=c1c(-c2cccc(Cl)c2)nc2cncnc2n1Cc1ccccc1 | – | 1.26 µM (active)
O=C(NCC1CCCO1)C(c1cccnc1)N(C(=O)Cc1cccs1)c1cccnc1 (configuration not stated) | 1.15% | –
O=C(O)c1ccccc1C(=O)Nc1cc2c(cc1Br)-c1ccccc1C2=O | -5.92% [at 11.4 µM] | –
Cc1c(NC(=O)CSc2nnc3c4ccccc4n(CCc4ccccc4)c3n2)c(=O)n(-c2ccccc2)n1C | – | 0.708 µM (active)
CN(C)CCCN1CC(C(=O)O)CC1=O (configuration not stated) | -8.24% | –
CN(C)C(=O)/N=N\C(=O)N(C)C | -6.5% | –
Nc1ccc(C(=O)NCC(=O)O)cc1 | 9.9% [at 25.6 µM] | –
CCNc1ncc2nc(-c3ccc(Cl)cc3)c(=O)n(C[C@H]3CCCO3)c2n1 | -1.79% | –
COc1ccc(/C=N\NC(=O)O)cc1 | -7.71% [at 11.4 µM] | –
CCNc1ncc2nc(-c3ccc(Cl)cc3)c(=O)n(Cc3cccc(OC)c3)c2n1 | 6.87% | –
Cc1c(NC(=O)Cn2ccc([N+](=O)[O-])n2)c(=O)n(-c2ccccc2)n1C | -3.82% | –
CCS(=O)(=O)N1CCC(C(=O)NCCN2CCN(Cc3ccccc3)CC2)CC1 | 11.7% | –
Cn1cccc1CC(=O)N/N=C\c1cccs1 | -23.2% | –
CO[C@H]1COC(=O)[C@H](C)COC(=O)[C@@H](Cc2ccccc2)NC(=O)C/C=C\[C@H]1C | -8.74% [at 11.4 µM] | –
CNC(=O)[C@@H]1O[C@@H](n2cnc3c(NCc4ccc(N)cc4)ncnc32)[C@@H](O)[C@H]1O | 6.6% | –
O=C1NCC2=C1C(c1ccc(Br)cc1)Nc1ccccc1N2 (configuration not stated) | – | 8.91 µM (active)
CO[C@H]1C[C@@H](O[C@@H]2[C@H](C)[C@H](O[C@@H]3O[C@@H](C)C[C@@H](N(C)C)[C@@H]3O)[C@H](C)C[C@]3(CO3)C(=O)[C@H](C)[C@H](O)[C@H](C)[C@H](C)OC(=O)[C@@H]2C)O[C@@H](C)[C@H]1O | -14.7% [at 25.6 µM] | –
COC(=O)Cn1cnc(=O)c(C#N)c1/C=C/N(C)C | -7.06% | –
CC(C)Oc1cccc(C(=O)NC(=S)N2CCN(c3ccc(C(F)(F)F)cc3[N+](=O)[O-])CC2)c1 | – | 3.16 µM (active)
O=C(O)C1CCCCC1C(=O)Nc1cc(Cl)ccc1Cl (configuration not stated) | -16% | –
CCCNC1CCS(=O)(=O)C1 (configuration not stated) | -6.49% | –
Cn1cccc1C(=O)N1CCC2(CCCN(C(c3ccccc3)c3ccccc3)C2)CC1 | – | 12.6 µM (active)

Structure (SMILES) | activity, negative = inhibition | AC50
CC(C)(C)NS(=O)(=O)c1ccc(NC(=O)NC2CCCCC2)cc1 | – | 20 µM (active)
Cc1ccc(S(=O)(=O)N/N=C/c2ccc(OC3CSC3)cc2)cc1 | – | 1.41 µM (active)
CN1CCN(c2ccnc(-c3ccoc3)n2)CC1 | 4.59% [at 2.29 µM] | –
CCOC(=O)c1ccccc1OCc1cc(/C=N/n2cnnc2)ccc1OC | – | 2.24 µM (active)
CCc1ccc2c(c1)c(N=NC1=NC(=O)CS1)c(O)n2CC | – | 12.6 µM (active)
O=C(c1ccc(Cl)cc1)N1CCN(C(=O)c2ccco2)CC1 | -19.8% | –
COC(=O)C1(CC(C)C)C=C2C(=C(C(C)C)C(=O)C2C)CN1 (configuration not stated) | – | 12.6 µM (active)
CCCCCC1=C2CNC(CC(C)C)(C(=O)OC)C=C2C(C)C1=O (configuration not stated) | – | 3.16 µM (active)
CCCC(=O)Nc1c2c(nn1-c1ccc(C)cc1C)CSC2 | – | 14.1 µM (active)
COc1cccc(/C=N/NC(=O)c2nc(-c3ccccc3)cc(-c3ccccc3)n2)c1 | 11.1% | –
O=S(=O)(C[C@H](O)C(Cl)(Cl)Cl)NNc1ccccc1 | -2.23% [at 11.4 µM] | –
COc1ccc(CCN2C(=NC(=O)CCC(=O)O)SC3CS(=O)(=O)CC32)cc1 (configuration not stated) | -18.3% | –
CN1CCC2(CC1)CCN(S(=O)(=O)c1ccccc1)CC2 | 5.28% | –
O=C(NC(=S)Nc1nc(-c2ccc(Br)cc2)cs1)c1cccnc1 | -6.99% | –
CC(C)C(=O)Nc1ccc(Sc2ccc(F)cc2)cc1 | – | 14.1 µM (active)
COc1cccc(Cn2c(=O)c(-c3cccs3)nc3cnc(N(C)C)nc32)c1 | -19.1% | –
Cn1c(=O)c2[nH]c(CCCCc3nc4ccccc4[nH]3)nc2n(C)c1=O | 2.16% [at 11.4 µM] | –
O=C(O)[C@@H]1C[C@@H](C(=O)O)N1 | – | inactive
COc1ccc(Cl)cc1N=Nc1ncc[nH]1 | 19.7% | –
COC(=O)c1c(-n2c(C)cc(C=O)c2C)sc2c1CCCC2 | – | 1.12 µM (active)
CN1[C@@H]2CC[C@H]1CC(OC(=O)c1c[nH]c3ccccc13)C2 (some centres not stated) | -7.96% | –
CC1(C)CC(=O)C2=C(C1)Nc1cc3c(cc1C2c1ccc(F)cc1)OCO3 (configuration not stated) | – | 4.47 µM (active)
Cc1ccccc1S(=O)(=O)Oc1ccccc1C(=O)Oc1ccccc1 | – | 2.24 µM (active)
